# “And” between values parts separate entries of the source, which are not always exact repeats. Equal values may be shown once. The panel holds about 79,000 compounds, 15% with a hit somewhere; the sample as a whole holds those more often. A number with no mark means an inactive call. The source made the active and inactive calls. No stated cut-off is given here; in the data, active means growth inhibition above about 70%; inactive means the rest.
# Key:
# [1] = NCI Yeast Anticancer Drug Screen. Data for the rad50 strain (AID 155);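 further: 0% = growth of vehicle-only cultures of the same strain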; conditions: S. cerevisiae rad50 strain growth inhibition, hits give high values; at 50.0 µM unless noted
# Outline: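 Readout: growth inhibition relative to vehicle-treated cultures. Compound exposure was carried out in a genetically defined yeast strain deficient in DNA damage repair.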
# [2] = NCI Yeast Anticancer Drug Screen. Data for the mec2-1 strain (AID 157); conditions: S. cerevisiae mec2-1 strain, hits give high values; at 50.0 µM unless noted
# Outline: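 Growth inhibition is read against vehicle-treated controls after compound exposure of the mec2-1 yeast strain, which is defective in DNA damage repair or cell cycle control.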
# [3] = NCI Yeast Anticancer Drug Screen. Data for the sgs1 mgt1 strain (AID 161);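 further: 0% = growth of cultures given vehicle only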; conditions: S. cerevisiae sgs1 mgt1 strain, hits give high values; at 50.0 µM unless noted
# Outline: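 Yeast cells carrying a defined DNA-repair defect were exposed to test compounds. Growth inhibition was measured relative to vehicle-treated controls.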
# [4] = NCI Yeast Anticancer Drug Screen. Data for the cln2 rad14 strain (AID 165);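 further: 0% = growth equal to vehicle treated cultures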; conditions: S. cerevisiae cln2 rad14 strain, hits give high values; at 50.0 µM unless noted
# Outline: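 Growth inhibition, relative to vehicle-treated controls, is the read-out. The test organism is a yeast strain with defined genetic alterations, cln2 rad14.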
# [5] = NCI Yeast Anticancer Drug Screen. Data for the bub3 strain (AID 167); conditions: S. cerevisiae bub3 mutant strain, hits give high values; at 50.0 µM unless noted
# Outline: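 Readout: yeast growth inhibition, expressed relative to vehicle-only wells. The test organism is a mutant strain from a panel with lesions in DNA repair or checkpoint genes.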
# [6] = NCI Yeast Anticancer Drug Screen. Data for the mlh1 rad18 strain (AID 175); conditions: S. cerevisiae mlh1 rad18 strain growth inhibition, hits give high values; at 50.0 µM unless noted
# Outline: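 Cells of a genetically altered yeast strain, deficient in DNA damage repair, were treated with compound. Their growth was then compared with that of vehicle-treated cultures to give inhibition.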
Structure (SMILES),growth inhibition [1],growth inhibition [2],growth inhibition [3],growth inhibition [4],growth inhibition [5],growth inhibition [6]
CCCN(CCC)C(=O)c1ccccc1C,9.5%,-2%,6.65%,-14.1%,18.4%,2.9%
O=C1CCCCCCCCCCCCCCCCC1,-13.3%,-5.85%,-11.3%,-7.25%,-2.15%,-13.9%
O=S1(=O)c2ccccc2Nc2cc3ccccc3cc21,6.75%,2.4%,0.85%,-11.5%,-2.55%,6.25%
CC(=O)Oc1c(I)cc(Cc2nc(C)oc2C)cc1I,-41.1%,-1.15%,6.5%,1%,6.8%,-4.8%
CC(C)CC(C(=O)NC1CCCCC1)N1C(=O)c2ccccc2C1=O (configuration not stated),-17.1%,1.9%,-4.3%,-8.2%,-4.4%,20.7%
CCN(CC)c1ccc2cc(C(=O)NCc3ccccc3)c(=N)oc2c1,9.7%,15.8%,-15.8%,3.45%,-38%,7.35%
COc1cc(CC(=O)O)ccc1OC(C)=O,4.15%,2.65%,-16.8%,-25.1%,1.25%,-5.75%
COc1cc(/C=C/c2ccc(N(C)C)cc2)oc(=O)c1,21.5%,5.45%,26.6%,6.85%,5.65%,0.25%
CC[N+](CC)(CC)Cc1cn(S(=O)(=O)c2ccccc2)c2ccccc12,4.3%,-0.7%,-0.95%,-64.7%,-0.7%,5.95%
O=C1CN2CCC1C/C2=C\c1ccnc2c(Cl)cc(Cl)cc12 (configuration not stated),7.75%,-7.55%,-0.9%,-3.4%,-12%,19.2%
Cc1n[nH]c(=O)n1/N=C/c1ccncc1,8.45%,6.95%,-6%,-17%,-4.35%,7%
CC1(C)COC1(c1ccccc1)c1cccnc1 (configuration not stated),-45.1%,-11.4%,-14.1%,-39.2%,8.15%,-16.8%
Cc1cc(=O)n(-c2ccccc2)c(=O)[nH]1,1.2%,1.95%,1.5%,1.2%,-4.25%,-12%
COC(=O)CCC(NC(=S)N/N=C(\C)c1ccco1)C(=O)OC (configuration not stated),-18.1%,-20.8%,0.25%,26.6%,-5.2%,-16.3%
O=C(O)/C(=C/c1cccc(Cl)c1)c1ccc(Cl)cc1,0.85%,-10.8%,0.7%,-51.8%,2.4%,-0.75%
COc1ccc(/C(C)=N/NC(=O)c2ccncc2)cc1OC,-9.6%,-9.9%,-18.6%,-12.7%,-40%,-4.2%
CCOC(=O)C(=O)Nc1c(C)cccc1C(C)(C)C,-22.1%,-30.4%,-4.35%,3.55%,-16.8%,-7.05%
Cc1nc(Nc2nc3ccccc3[nH]2)[nH]c(=O)c1CCO,9.6%,5.4%,-7.3%,21.9%,15.8%,-6.45%
CCS(=O)(=O)/C=C/c1cccs1,-9.1%,-7.95%,-8.65%,-47.6%,4.8%,-17.6%

Structure (SMILES),growth inhibition [1],growth inhibition [2],growth inhibition [3],growth inhibition [4],growth inhibition [5],growth inhibition [6]
COC(=O)C(=O)C1CCCC(C)(c2ccccc2)C1 (configuration not stated),-0.1%,2.05%,-5.05%,0.2%,1.7%,-4.7%
CC(C)(C)OC(=O)NNS(=O)(=O)CCC(NC(=O)OCc1ccccc1)C(=O)OCc1ccccc1 (configuration not stated),46.7%,93.2% (active),51.1%,86.5% (active),94.5% (active),95.6% (active)
COCc1cccc2ccnc(COC)c12,-8.2%,2.45%,5.95%,9.4%,-8.35%,5.25%
CC(C)(C)NSc1nc2ccccc2s1,-21.8%,2.45%,-12.7%,4.2%,-2.5%,-8.5%
COC(=O)c1c(C)ccc(C)c1Nc1cc(C)ccc1C,-2.65%,-18%,-1.2%,9.55%,5.65%,-15.7%
O=Nc1c(S(=O)(=O)O)cc2cc(S(=O)(=O)O)ccc2c1O,41.9%,0.55%,45.2%,22.4%,23.1%,30.4%
CCOC(=O)/C(Cc1cc[n+]([O-])cc1)=N/O,33.5%,27.3%,15.2%,13.5%,13.6%,20.5%
CCCC(=O)NC1CCc2cc(OC)c(OC)c(OC)c2-c2ccc(OC)c(=O)cc21 (configuration not stated),27.4%,-40.5%,23.1%,-0.9%,3.45%,3.2%
COc1cc(O)c(C(=O)/C=C/c2ccccc2)c(OC)c1,1.05%,-12.1%,27.1%,15.6%,15.1%,-21.4%
CC(O)c1cccc(NC(=O)NC2CCCCC2)c1 (configuration not stated),-2.55%,28.1%,10.8%,-6.1%,29.4%,27.8%
O=P(O)(O)OC1OC(CO)C(O)C(O)C1O (configuration not stated),-16.5%,-26.2%,-3.9%,-25.6%,-24.8%,-4.75%
CCCCOC(c1ccccc1)c1ccccc1,-19.8%,-18.6%,-11.8%,-17.8%,-4.25%,1.95%
Nc1cccc2c1nc(NCCO)c1ccccc12,23.8%,3.5%,-15.6%,-4.5%,10.7%,49.1%
CC(C)(C)OC(=O)c1ccccc1C(=O)c1ccccc1,-0.4%,-1.2%,-4.8%,14.3%,9.05%,-10.8%
Cc1cc(-c2cc(C)c(O)c(C)c2)cc(C)c1O,17.1% and -1.5%,16.6% and 0.8%,39.1% and -7.05%,14.9% and -4.3%,4.7% and -35.7%,23.2% and 3.3%
CC(=O)O[C@H]1[C@@H](OC(C)=O)C(C)(C)/C=C/[C@H](C)C(=O)[C@@]2(OC(C)=O)C[C@@](C)(OC(C)=O)[C@H](OC(C)=O)[C@@H]2[C@H]2OC(=O)CC[C@@]2(OC(=O)c2ccccc2)[C@@H]1OCC(C)C,3.85%,-2.15%,-15.8%,36%,-22.3%,-0.15%
O=C1c2ccccc2C(=O)N1CCCCCCS(=O)(=O)Cl,13.7%,10.9%,-2.75%,-16.9%,-7.35%,0.55%
CCCCCCCCCCCC,-33.9%,25.4%,13.6%,-25.9%,37.9%,-9.9%

# — PubChem BioAssay (NCI)
